Most compounds without a hit are left out; they make up all but 18% or so of the library.
DT40 TDP1 no CPT: qHTS for Inhibitors of human tyrosyl-DNA phosphodiesterase 1 (TDP1): qHTS in cells in absence of CPT; DT40 Tdp1-/- hTDP1 cells, no CPT, ATP luminescence, 48 h; Potency, µM (top dose mostly 46.2 µM), inactives show at the highest dose activity change, negative = growth inhibition, usual class: inhibitors; hit rate 15% among 420,000; also: nearly all actives have a fitted effect of over 55% in size
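Growth of hTDP1-complemented DT40 Tdp1-knockout cells is measured by ATP luminescence after at least 48 hr compound exposure at 37 °C, with DMSO substituting for the 20 nM CPT used in the parallel screen.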
TDP1 cell CPT: DT40-hTDP1 cell growth loss with CPT | chicken DT40 Tdp1-/-;hTDP1 cells + 20 nM CPT, ATP luminescence, 48 h | Potency, µM (top dose mostly 46.2 µM), inactives show top-dose activity change, negative = growth inhibition, hits mostly inhibitors | hit rate 12% among 420,000 | AID 686979; also: nearly all actives have a fitted effect of over 55% in size
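Chicken DT40 Tdp1-/- cells stably complemented with human TDP1 were seeded at 400 cells/well in medium containing 20 nM camptothecin, exposed to pin-transferred compounds, and grown at 37 °C for at least 48 hr. Viability was read as ATP luminescence.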
VDR inh: inhibitors of human vitamin D receptor. P11473. VDR-SRC2-3 peptide fluorescence polarization, 2 h. Potency, µM, without a hit: max response, negative = inhibition, most hits filed as inhibitors. hit rate 0.93% among 400,000. AID 504847
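FP read-out; VDR + SRC2-3 coactivator peptide; 23 nl compound by pintool; 2 h RT incubation; reagents held at 4 deg C, protected from light.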
TDP1 block: blocks human tyrosyl-DNA phosphodiesterase 1; Q9NUW8; recombinant TDP1, AlphaScreen DNA substrate cleavage; Potency, µM (titrated, usually from 130 µM), without a hit: at the top dose activity change, negative = inhibition, usual class: inhibitors; hit rate 0.28% among 350,000; also: nearly all actives have a fitted effect of over 40% in size
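Tdp1 1 nM final; 15 min RT w/ cpd; substrate 15 nM, 5 min; beads 10 ug/ml, 10 min; AlphaScreen read. Neg ctrl: no enzyme.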
PLK1 PBD inh: inhibitors of human PLK1 polo-box domain binding; AID 720504; Plk1 PBD binding of FITC phosphopeptide, fluorescence polarization; Potency, µM, for the others: max response, negative = inhibition, hits mostly inhibitors; hit rate 2.8% among 360,000; also: series mostly up to about 57 µM; nearly all actives have a fitted effect of over 65% in size
KAT2A inh: blocks human GCN5L2 histone acetyltransferase | GCN5L2 HAT assay, ThioGlo1 CoA-SH fluorescence | Potency, µM (series often up to 58.9 µM), without a hit: top-dose activity change, negative = inhibition, hits mostly inhibitors | hit rate 0.21% among 390,000
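qHTS, 1536-well. 20nM enzyme, pH 7.5 HEPES/EDTA/Tween-20 buffer; 15 min compound preinc., RT. Start: 75uM H3(1-25), 70uM AcCoA, 50uM ThioGlo1. Read Ex340/Em540 at t=0 (autofluorescence flag) and t=20 min.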
The depositor's hits bear a star; ? = inconclusive; . = no result given; [ ] = dose if it differs, or a comment. Calls follow the shape of the dose curve; as a rule, active = well fitted curve in the direction sought with a large enough effect; inconclusive = small, poorly fitted or top-dose-only effect, or another doubt; inactive = no such curve, though single readings can be large; an effect the other way counts as inactive or inconclusive. % is scaled to controls: 0 for no effect and ±100 for the full control effect; potency is read from the fitted curve at half-maximal effect.

SMILES	DT40 TDP1 no CPT	TDP1 cell CPT	VDR inh	TDP1 block	PLK1 PBD inh	KAT2A inh
CCOc1ccc(NC(=O)Cn2c(=O)cc(C)c3c(C)nn(C)c32)cc1	8.2µM*	20.6µM*	-7.2%	0.6%	.	6.0%
Cc1cccc(C(=O)Nc2c(C#N)c(C)c(C)n2Cc2ccccc2)c1	16.4µM*	?	3.8%	6.2%	-8.0%	-25.4%
O=C(N/N=C\C=C\c1ccc([N+](=O)[O-])o1)c1cccs1	3.26µM*	4.11µM*	-4.4%	.	1.3%	-4.3%
Cn1c(C(c2cc3ccccc3n2C)c2cc3ccccc3n2C)cc2ccccc21	3.55µM*	5.62µM*	.	.	.	.
COCc1cc(CN2CCCC2)c(O)c2ncccc12	0.82µM*	0.651µM*	-3.6%	10.4%	0.8%	-3.9%
Cc1cccc(C(=O)Nc2ccc(NC(=O)CN3CCOCC3)cc2)c1	-1.4%	-3.0%	0.8%	6.2%	-0.3%	2.3%
O=C(c1ccc(F)cc1)c1c[nH]c(C(=O)NCc2ccco2)c1	11.6µM*	?	2.6%	1.1%	-3.3%	-1.6%
Cc1ccc(C(=O)C[n+]2cc(-c3ccc(C)cc3)n3c2CCCCC3)cc1	0.146µM*	0.206µM*	-3.5%	3.9%	-4.1%	?
Cc1cc2nc(-c3ccc(C#N)cc3)c(Cc3cccc(F)c3)n2c(C)c1Br	14.6µM*	18.4µM*	.	.	-24.5%	.
COc1ccccc1NC(=O)CN(Cc1ccco1)C(=O)c1ccc(-n2nc(C)cc2C)cc1	16.4µM*	?	-1.2%	7.1%	-2.7%	-4.6%
CCOC(=O)c1ccc(NC(=O)c2nc[nH]c2C(=O)NCCCCNC(=O)c2[nH]cnc2C(=O)Nc2ccc(C(=O)OCC)cc2)cc1	4.61µM*	?	-25.4%	-0.1%	-3.8%	0.9%
CCc1cccc(CC)c1NC(=O)CSc1nnc(C2CC2)n1C	5.8%	16.1%	89.1µM*	6.2%	-6.4%	-1.1%
CC(=O)Nc1cc(-c2ccccc2CN(C)C)cn2c(-c3ccc(F)c(Cl)c3)cnc12	?	?	.	.	-2.9%	.
FC(F)(F)c1cnc(-c2cc3c(c(OCC4CCCO4)c2)OCCN(Cc2cccn2-c2nccs2)C3)c(Cl)c1 (stereo not given)	-6.9%	14.7%[9.04 µM]	.	.	.	.
CCOC(=O)C1=C(C)NC(C)=C(C(=O)OC)[C@@H]1c1cccc([N+](=O)[O-])c1	.	.	?	6.2%[21 µM]	.	0.0%[21.4 µM]
Cc1oc(=O)oc1CN1CCN(c2cc3c(cc2F)c(=O)c(C(=O)O)c2n3C(C)S2)CC1 (stereo not given)	-11.0%	-21.7%	?	0.0%	.	-22.2%
O=C(COC(=O)Cn1cnc2ccccc21)Nc1cc2c(cc1Cl)C(=O)c1ccccc1C2=O	16.4µM*	20.6µM*	-6.9%	-1.2%	-5.7%	0.6%
CC(C(=O)O)n1c2ccccc2c2cnn(C)c(=O)c21 (stereo not given)	20.5%	-20.7%	-14.3%	.	-2.7%	1.0%
COc1ccc(NC(=O)C2CC2(Cl)Cl)cc1S(=O)(=O)N1CCCCC1 (stereo not given)	?	?	.	.	3.3%	.
CN(C)c1ccc(/C=C/C(=O)c2cccnc2)cc1	-28.6%	5.9%	-10.0%	.	51.4%	-2.4%
O=c1c(C(c2ccc(O)cc2)c2c(O)nc3n(c2=O)CCCS3)c(O)nc2n1CCCS2	-9.0%	1.9%	50.1µM*	?	11.9µM*	-9.7%
CCc1c(C)sc(NC(=O)c2cc(C(C)C)on2)c1C#N	27.0%	-6.3%	-6.1%	-5.3%	?	-11.9%
Cc1ccc(-c2cc(C(F)F)n3ncc(C(=O)N4CCCc5ccccc54)c3n2)cc1	-22.1%	?	-2.7%	0.0%	1.4%	-8.7%
CC(Sc1nnc(Cc2ccccc2)n1C)C(=O)NC1CC1 (stereo not given)	12.3%	-7.9%	1.1%	-0.2%	-2.3%	3.4%
COc1ccc(CC(=O)NCCS(=O)(=O)N2CCN(c3ccccc3F)CC2)cc1OC	?	?	8.7%	7.7%	.	-5.6%
SMILES	DT40 TDP1 no CPT	TDP1 cell CPT	VDR inh	TDP1 block	PLK1 PBD inh	KAT2A inh
Cc1cccc(CS(=O)(=O)c2ncc(Cl)c(C(=O)Nc3nc4ccc(F)cc4s3)n2)c1	2.31µM*	2.31µM*	-22.8%	-2.3%	.	-11.1%
CN(C)c1ccc(CNC(=O)CN2C(=O)C3CCCCN3c3ccc(C(=O)N4CCCC4)cc32)cc1 (stereo not given)	?	23.1µM*	4.3%	-0.6%	.	1.2%
C=CCOC(=O)Nc1snnc1C	1.8%	-0.2%	-3.8%	1.0%	-10.0%	3.6%
COc1ccc(C(N)c2csc(Nc3cc(Oc4ccccc4)ncn3)n2)cc1 (stereo not given)	23.1µM*	23.1µM*	.	.	8.7%	.
O=C(Nc1nc2ccc(F)cc2s1)c1nc(S(=O)(=O)Cc2ccccc2)ncc1Cl	2.31µM*	2.31µM*	?	-2.3%	.	-7.6%
C[C@H](CO)N1C[C@H](C)[C@@H](CN(C)S(=O)(=O)c2cccs2)Oc2c(NS(=O)(=O)c3ccccc3)cccc2C1=O	-10.5%	-17.4%	-8.1%	1.3%	-2.6%	-3.9%
OC[C@H](S)CS	15.8µM*	8.91µM*	?	12.6µM*	.	?
COC(=O)c1ccccc1NC(=O)CSc1nc2ccsc2c(=O)n1CCCCC(=O)O	-23.4%	-28.5%	.	.	-13.3%	.
O=C(NC1CCCCC1)C(c1cccnc1)N(CCc1ccccc1)C(=O)Cc1cccs1 (stereo not given)	10.3µM*	?	?	5.4%	26.7µM*	-0.4%
OCCN(CCO)c1ncnc2c1sc1nc(N3CCOCC3)c3c(c12)CCCC3	18.4µM*	16.4µM*	-21.3%	7.4%	-0.2%	9.8%
CC(C)(C)[C@H]1C=C(C(=O)NCc2nc3ccccc3[nH]2)O[C@@H](OCc2ccc(CO)cc2)C1	?	20.6µM*	-3.7%	1.2%	-0.2%	-9.8%
O=C(N/N=C/C=C/c1ccccc1[N+](=O)[O-])c1cccs1	8.2µM*	?	-11.5%	-3.4%	-5.1%	-7.2%
CCCCCOc1ccc(/C(C)=N/NC2=NCCN2)cc1	?	?	10.1%	4.7%	4.5%	-20.2%
C=C(C)COc1ccc2c(c1)CCC1C2CCC2(C)C(=O)C(=NO)CC12 (stereo not given)	?	16.4µM*	3.4%	.	-1.3%	.
O=C(COC(=O)c1nc(Cl)ccc1Cl)Nc1cccc(S(=O)(=O)N2CCOCC2)c1	0.3%	-13.7%	-7.1%	.	-15.9%	.

High-throughput results: PubChem, National Center for Advancing Translational Sciences (NCATS)
